Experimental data taken from PubChem BioAssay (NCI).
About 79,000 compounds went through this panel and 15% of them were active in at least one assay; those are over-represented in the sample as a whole. Activity calls are given as the source filed them. Rule as the data show it: active = growth inhibition above about 70%; inactive = the rest.

Experiments:
[1] = NCI Yeast Anticancer Drug Screen. Data for the rad52 strain (AID 147);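 also: 0% = growth of vehicle-treated control cultures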; settings: S. cerevisiae rad52 mutant growth inhibition, stronger effect = higher value
Outline: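 Inhibition of yeast growth, referenced to vehicle controls, was the measured output for a strain with defective DNA damage repair.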

[2] = NCI Yeast Anticancer Drug Screen. Data for the wt1 strain (AID 149);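 also: 0% = growth of vehicle-treated wt1 cultures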; settings: S. cerevisiae wt1 strain (SPY 50644) growth inhibition, stronger effect = higher value
Outline: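 Yeast wt1 strain exposed to compounds; growth inhibition measured relative to vehicle-treated controls.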

[3] = NCI Yeast Anticancer Drug Screen. Data for the rad50EPP+ strain (AID 151);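 also: 0% = growth of vehicle-treated control cultures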; settings: S. cerevisiae rad50 mutant strain, stronger effect = higher value
Outline: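 Genetically defined yeast (rad50EPP+, DNA damage repair alteration) is grown with compound, and inhibition of growth is expressed relative to vehicle-treated controls.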

[4] = NCI Yeast Anticancer Drug Screen. Data for the mgt1 strain (AID 153); settings: S. cerevisiae mgt1 mutant growth inhibition, stronger effect = higher value
Outline: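 In the mgt1 strain, test compounds were added and growth inhibition was determined relative to vehicle-treated controls.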

[5] = NCI Yeast Anticancer Drug Screen. Data for the rad50 strain (AID 155);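 also: 0% = growth of vehicle-only cultures of the same strain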; settings: S. cerevisiae rad50 strain growth inhibition, stronger effect = higher value
Outline: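 Yeast carrying a defined DNA repair defect were exposed to test compounds, and growth was compared with vehicle-treated controls to give percent inhibition.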

[6] = NCI Yeast Anticancer Drug Screen. Data for the mec2-1 strain (AID 157); settings: S. cerevisiae mec2-1 strain, stronger effect = higher value
Outline: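 Each compound was tested on mec2-1 yeast, a strain altered in DNA damage repair or cell cycle control. Growth inhibition is reported relative to vehicle.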

[7] = NCI Yeast Anticancer Drug Screen. Data for the rad14 strain (AID 159);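 also: 0% = growth of vehicle-treated control cultures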; settings: S. cerevisiae rad14 strain growth inhibition, stronger effect = higher value
Outline: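 Yeast cells carrying a defined DNA-repair defect were exposed to compounds, and growth inhibition was calculated relative to vehicle-treated control cultures.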

[8] = NCI Yeast Anticancer Drug Screen. Data for the sgs1 mgt1 strain (AID 161);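 also: 0% = growth of cultures given vehicle only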; settings: S. cerevisiae sgs1 mgt1 strain, stronger effect = higher value
Outline: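 Test agents were incubated with a DNA-repair-mutant yeast strain. Growth was then read and compared against vehicle-treated controls.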

[9] = NCI Yeast Anticancer Drug Screen. Data for the CLN2oe strain (AID 163);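 also: 0% = growth of vehicle-only control cultures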; settings: S. cerevisiae CLN2oe strain, stronger effect = higher value
Outline: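 First, the altered yeast strain was treated with each compound; second, its growth was measured; finally, inhibition was derived by comparison with vehicle controls.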

[10] = NCI Yeast Anticancer Drug Screen. Data for the cln2 rad14 strain (AID 165);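 also: 0% = growth equal to vehicle treated cultures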; settings: S. cerevisiae cln2 rad14 strain, stronger effect = higher value
Outline: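 Test compounds were added to cln2 rad14 yeast cultures; inhibition of growth was then determined by comparison with vehicle treatment.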

[11] = NCI Yeast Anticancer Drug Screen. Data for the wt2 strain (AID 169);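 also: 0% = growth of vehicle-treated yeast cultures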; settings: S. cerevisiae wt2 strain growth inhibition, stronger effect = higher value
Outline: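 The panel's yeast strains carry defined changes in DNA repair or cell cycle genes. Each strain is grown with compound, and growth loss is scored relative to vehicle.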

[12] = NCI Yeast Anticancer Drug Screen. Data for the mlh1 strain (AID 171);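 also: 0% = growth of vehicle-treated control cultures of the same strain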; settings: S. cerevisiae mlh1 strain growth inhibition, stronger effect = higher value
Outline: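 Inhibition values reflect reduced yeast growth in the presence of compound, referenced to vehicle controls, using a strain chosen for its alteration in DNA repair or cell cycle control.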

[13] = NCI Yeast Anticancer Drug Screen. Data for the mlh1 rad18 strain (AID 175); settings: S. cerevisiae mlh1 rad18 strain growth inhibition, stronger effect = higher value
Outline: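 Inhibition values reflect reduced growth of mutant yeast versus vehicle-treated controls following compound exposure; the mutations affect DNA damage repair.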

[14] = NCI Yeast Anticancer Drug Screen. Data for the rad18 strain (AID 177); settings: S. cerevisiae rad18 mutant growth inhibition, stronger effect = higher value
Outline: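 Steps: expose repair-mutant yeast to compound; measure growth; express as inhibition relative to vehicle control.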

[15] = NCI Yeast Anticancer Drug Screen. Data for the bub3 strain (AID 167); settings: S. cerevisiae bub3 mutant strain, stronger effect = higher value
Outline: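 Compounds were applied to a genetically altered yeast strain carrying a cell-cycle control defect. Growth inhibition was scored against vehicle-treated controls.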

[16] = NCI Yeast Anticancer Drug Screen. Data for the sgs1 strain (AID 173);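 also: 0% = growth of vehicle-only control cultures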; settings: S. cerevisiae sgs1 mutant, stronger effect = higher value
Outline: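 Vehicle-treated cultures served as reference for growth inhibition of a yeast strain altered in DNA damage repair or cell cycle control after compound exposure.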

[17] = at 5.0 µM (retest, dose inferred, filed as 0.5)
[18] = at 50.0 µM (retest, dose inferred, filed as 5.0)

Measured: growth inhibition

Fc1cc(F)c(F)c(S)c1F
inactive: [1]; at 1.2 µM -44% | [1]; at 3.7 µM -10% | [1]; at 11.0 µM -38% | [1]; at 33.0 µM 29% | [2]; at 1.2 µM -31% | [2]; at 3.7 µM -26% | [2]; at 11.0 µM -39% | [2]; at 33.0 µM 36% | [3]; at 1.2 µM -51% | [3]; at 3.7 µM -18% | [3]; at 11.0 µM 45% | [4]; at 1.2 µM -78% | [4]; at 3.7 µM -74% | [4]; at 11.0 µM -56% | [4]; at 33.0 µM 48% | [5]; at 1.2 µM -43% | [5]; at 3.7 µM -28% | [5]; [17] -12% | [5]; at 11.0 µM -32% | [5]; at 33.0 µM 25% | [6]; at 1.2 µM -56% | [6]; at 3.7 µM -55% | [6]; [17] -19% | [6]; at 11.0 µM -6% | [6]; at 33.0 µM 10% | [7]; at 1.2 µM -47% | [7]; at 3.7 µM -44% | [7]; at 11.0 µM -40% | [7]; at 33.0 µM 4% | [8]; [17] -1% | [9]; at 1.2 µM -29% | [9]; at 3.7 µM -20% | [9]; at 11.0 µM 8% | [9]; at 33.0 µM 69% | [10]; [17] 43% | [11]; at 1.2 µM -48% | [11]; at 3.7 µM -46% | [11]; at 11.0 µM -32% | [11]; at 33.0 µM 56% | [12]; at 1.2 µM -34% | [12]; at 3.7 µM -27% | [12]; at 11.0 µM 0% | [13]; [17] 9% | [14]; at 1.2 µM -43% | [14]; at 3.7 µM -34% | [14]; at 11.0 µM -12% | [14]; at 33.0 µM 48%
active: [1]; at 100.0 µM 98% | [2]; at 100.0 µM 97% | [3]; at 33.0 µM 90% | [3]; at 100.0 µM 98% | [4]; at 100.0 µM 97% | [5]; [18] 91% | [5]; at 50.0 µM 87.9% | [5]; at 100.0 µM 97% | [6]; [18] 97% | [6]; at 50.0 µM 92.3% | [6]; at 100.0 µM 99% | [7]; at 100.0 µM 96% | [8]; [18] 89% | [8]; at 50.0 µM 83.7% | [9]; at 100.0 µM 98% | [10]; [18] 83% | [10]; at 50.0 µM 79.5% | [11]; at 100.0 µM 98% | [12]; at 33.0 µM 72% | [12]; at 100.0 µM 98% | [13]; [18] 99% | [13]; at 50.0 µM 74.5% | [14]; at 100.0 µM 96%

Cc1cccc(C)c1NC(=O)CCC(=O)C(C)C(=O)c1ccc(O)cc1 (stereo not given)
inactive: [1]; at 1.2 µM 2% | [1]; at 3.7 µM 1% | [1]; at 11.0 µM 2% | [1]; at 33.0 µM 1% | [1]; at 100.0 µM 0% | [2]; at 1.2 µM -1% | [2]; at 3.7 µM -2% | [2]; at 11.0 µM -1% | [2]; at 33.0 µM -1% | [2]; at 100.0 µM -2% | [3]; at 1.2 µM 0% | [3]; at 3.7 µM -1% | [3]; at 11.0 µM 1% | [3]; at 33.0 µM 1% | [3]; at 100.0 µM 8% | [4]; at 1.2 µM -1% | [4]; at 3.7 µM 4% | [4]; at 11.0 µM -3% | [4]; at 33.0 µM -2% | [4]; at 100.0 µM -5% | [5]; at 1.2 µM -1% | [5]; at 3.7 µM 0% | [5]; [17] 1% | [5]; at 11.0 µM 1% | [5]; at 33.0 µM 1% | [5]; [18] 2% | [5]; at 50.0 µM 57.6% | [5]; at 100.0 µM 0% | [6]; at 1.2 µM -6% | [6]; at 3.7 µM -5% | [6]; [17] -2% | [6]; at 11.0 µM -6% | [6]; at 33.0 µM -3% | [6]; [18] 8% | [6]; at 50.0 µM 15.1% | [6]; at 100.0 µM -5% | [7]; at 1.2 µM -1% | [7]; at 3.7 µM 2% | [7]; at 11.0 µM 2% | [7]; at 33.0 µM 0% | [7]; at 100.0 µM -1% | [8]; [17] 0% | [8]; [18] 5% | [8]; at 50.0 µM 23.2% | [9]; at 1.2 µM -5% | [9]; at 3.7 µM -4% | [9]; at 11.0 µM -3% | [9]; at 33.0 µM 1% | [9]; at 100.0 µM -3% | [15]; at 1.2 µM -2% | [15]; at 3.7 µM -2% | [15]; [17] 0% | [15]; at 11.0 µM -2% | [15]; at 33.0 µM -2% | [15]; [18] 7% | [15]; at 50.0 µM 11.8% | [15]; at 100.0 µM 5% | [11]; at 1.2 µM -1% | [11]; at 3.7 µM -1% | [11]; at 11.0 µM 0% | [11]; at 33.0 µM 0% | [11]; at 100.0 µM -1% | [12]; at 1.2 µM -2% | [12]; at 3.7 µM -3% | [12]; at 11.0 µM -1% | [12]; at 33.0 µM -2% | [12]; at 100.0 µM -1% | [16]; at 1.2 µM -2% | [16]; at 3.7 µM -2% | [16]; at 11.0 µM -2% | [16]; at 33.0 µM -2% | [16]; at 100.0 µM 0% | [13]; [17] -1% | [13]; [18] 6% | [13]; at 50.0 µM 6.95% | [14]; at 1.2 µM -2% | [14]; at 3.7 µM -1% | [14]; at 11.0 µM 0% | [14]; at 33.0 µM -2% | [14]; at 100.0 µM 0%
